Compounds without any hit were thinned out: in the full panel of roughly 79,000, 15% have a hit. Values without a mark were called inactive. The source made the active and inactive calls. Cut-off read from the data, not from the text of the source: active = growth inhibition above about 70%; inactive = the rest.
How the values were obtained:
[1] = NCI Yeast Anticancer Drug Screen. Data for the rad50EPP+ strain (AID 151);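 note: 0% = growth of vehicle-treated control cultures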; conditions: S. cerevisiae rad50 mutant strain, active compounds read high
Procedure, shortened: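 Exposing the rad50EPP+ strain to each compound, growth was compared with vehicle-only cultures to give inhibition.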

[2] = NCI Yeast Anticancer Drug Screen. Data for the mgt1 strain (AID 153); conditions: S. cerevisiae mgt1 mutant growth inhibition, active compounds read high
Procedure, shortened: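 Genetically defined yeast (mgt1) treated with compound; inhibition of growth expressed against vehicle-treated controls.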

[3] = NCI Yeast Anticancer Drug Screen. Data for the rad50 strain (AID 155);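 note: 0% = growth of vehicle-only cultures of the same strain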; conditions: S. cerevisiae rad50 strain growth inhibition, active compounds read high
Procedure, shortened: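 Vehicle-treated cultures provide the reference for the growth inhibition reported for compound-exposed, repair-deficient yeast.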

[4] = NCI Yeast Anticancer Drug Screen. Data for the mec2-1 strain (AID 157); conditions: S. cerevisiae mec2-1 strain, active compounds read high
Procedure, shortened: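 Readout is yeast growth inhibition, normalised to vehicle-treated controls, in the mec2-1 strain exposed to compound.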

[5] = NCI Yeast Anticancer Drug Screen. Data for the rad14 strain (AID 159);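 note: 0% = growth of vehicle-treated control cultures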; conditions: S. cerevisiae rad14 strain growth inhibition, active compounds read high
Procedure, shortened: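 Inhibition of growth is reported for a repair-deficient yeast mutant following compound treatment, calculated relative to cultures that received vehicle.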

[6] = NCI Yeast Anticancer Drug Screen. Data for the sgs1 mgt1 strain (AID 161);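 note: 0% = growth of cultures given vehicle only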; conditions: S. cerevisiae sgs1 mgt1 strain, active compounds read high
Procedure, shortened: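 Growth of a repair-deficient yeast mutant was monitored after compound treatment and expressed as inhibition relative to vehicle-treated cultures.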

[7] = NCI Yeast Anticancer Drug Screen. Data for the CLN2oe strain (AID 163);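 note: 0% = growth of vehicle-only control cultures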; conditions: S. cerevisiae CLN2oe strain, active compounds read high
Procedure, shortened: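 Values reflect how much compound exposure reduced yeast growth, referenced to vehicle-exposed cells. Assay organism is a strain with a defined genetic change affecting cell-cycle control.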

[8] = NCI Yeast Anticancer Drug Screen. Data for the cln2 rad14 strain (AID 165);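 note: 0% = growth equal to vehicle treated cultures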; conditions: S. cerevisiae cln2 rad14 strain, active compounds read high
Procedure, shortened: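 Relative to vehicle controls, growth inhibition of compound-treated cln2 rad14 yeast was recorded.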

[9] = NCI Yeast Anticancer Drug Screen. Data for the bub3 strain (AID 167); conditions: S. cerevisiae bub3 mutant strain, active compounds read high
Procedure, shortened: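 Mutant yeast screening strain plus compound; vehicle-treated cultures serve as the 0% inhibition reference.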

[10] = NCI Yeast Anticancer Drug Screen. Data for the wt2 strain (AID 169); conditions: S. cerevisiae wt2 strain growth inhibition, active compounds read high
Procedure, shortened: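 Values express reduction in yeast growth under compound treatment, referenced to vehicle-treated cells.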

[11] = NCI Yeast Anticancer Drug Screen. Data for the mlh1 strain (AID 171);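 note: 0% = growth of vehicle-treated control cultures of the same strain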; conditions: S. cerevisiae mlh1 strain growth inhibition, active compounds read high
Procedure, shortened: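 Steps: expose the defined-mutant yeast strain to compound; expose a parallel culture to vehicle; measure growth; express compound effect as inhibition relative to the vehicle culture.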

[12] = NCI Yeast Anticancer Drug Screen. Data for the sgs1 strain (AID 173);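 note: 0% = growth of vehicle-only control cultures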; conditions: S. cerevisiae sgs1 mutant, active compounds read high
Procedure, shortened: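 Treat defined-mutant yeast with compound; measure growth; calculate inhibition relative to vehicle-treated cells.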

[13] = NCI Yeast Anticancer Drug Screen. Data for the mlh1 rad18 strain (AID 175); conditions: S. cerevisiae mlh1 rad18 strain growth inhibition, active compounds read high
Procedure, shortened: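 Test agents were incubated with a yeast strain of defined genotype (DNA damage repair defect). Inhibition of growth was derived by comparison with vehicle-exposed cultures.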

[14] = NCI Yeast Anticancer Drug Screen. Data for the rad18 strain (AID 177); conditions: S. cerevisiae rad18 mutant growth inhibition, active compounds read high
Procedure, shortened: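 A genetically defined yeast mutant impaired in DNA damage repair was treated with test compounds, then its growth was measured against cultures receiving vehicle alone.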

[15] = at 5.0 µM (retest, dose inferred, filed as 0.5)
[16] = at 50.0 µM (retest, dose inferred, filed as 5.0)

Structure (SMILES): O=C(O)/C=C\C(=O)NNc1ccc(Br)cc1
- growth inhibition ([1]; at 1.2 µM): 14%
- growth inhibition ([1]; at 3.7 µM): 78% (active)
- growth inhibition ([1]; at 11.0 µM): 98% (active)
- growth inhibition ([1]; at 33.0 µM): 99% (active)
- growth inhibition ([1]; at 100.0 µM): 99% (active)
- growth inhibition ([2]; at 1.2 µM): -1%
- growth inhibition ([2]; at 3.7 µM): 32%
- growth inhibition ([2]; at 11.0 µM): 99% (active)
- growth inhibition ([2]; at 33.0 µM): 99% (active)
- growth inhibition ([2]; at 100.0 µM): 98% (active)
- growth inhibition ([3]; at 1.2 µM): 8%
- growth inhibition ([3]; at 3.7 µM): 53%
- growth inhibition [3, 15]: 10%
- growth inhibition ([3]; at 11.0 µM): 99% (active)
- growth inhibition ([3]; at 33.0 µM): 98% (active)
- growth inhibition [3, 16]: 97% (active)
- growth inhibition ([3]; at 50.0 µM): 98.3% (active)
- growth inhibition ([3]; at 100.0 µM): 99% (active)
- growth inhibition ([4]; at 1.2 µM): 1%
- growth inhibition ([4]; at 3.7 µM): 90% (active)
- growth inhibition [4, 15]: 76% (active)
- growth inhibition ([4]; at 11.0 µM): 99% (active)
- growth inhibition ([4]; at 33.0 µM): 99% (active)
- growth inhibition [4, 16]: 99% (active)
- growth inhibition ([4]; at 50.0 µM): 98.2% (active)
- growth inhibition ([4]; at 100.0 µM): 99% (active)
- growth inhibition ([5]; at 1.2 µM): 4%
- growth inhibition ([5]; at 3.7 µM): 99% (active)
- growth inhibition ([5]; at 11.0 µM): 99% (active)
- growth inhibition ([5]; at 33.0 µM): 99% (active)
- growth inhibition ([5]; at 100.0 µM): 99% (active)
- growth inhibition [6, 15]: 31%
- growth inhibition [6, 16]: 98% (active)
- growth inhibition ([6]; at 50.0 µM): 98.5% (active)
- growth inhibition ([7]; at 1.2 µM): -6%
- growth inhibition ([7]; at 3.7 µM): 96% (active)
- growth inhibition ([7]; at 11.0 µM): 99% (active)
- growth inhibition ([7]; at 33.0 µM): 99% (active)
- growth inhibition ([7]; at 100.0 µM): 99% (active)
- growth inhibition [8, 15]: 15%
- growth inhibition [8, 16]: 97% (active)
- growth inhibition ([8]; at 50.0 µM): 97.3% (active)
- growth inhibition ([9]; at 1.2 µM): 10%
- growth inhibition ([9]; at 3.7 µM): 60%
- growth inhibition [9, 15]: 3%
- growth inhibition ([9]; at 11.0 µM): 99% (active)
- growth inhibition ([9]; at 33.0 µM): 99% (active)
- growth inhibition [9, 16]: 97% (active)
- growth inhibition ([9]; at 50.0 µM): 98.5% (active)
- growth inhibition ([9]; at 100.0 µM): 99% (active)
- growth inhibition ([10]; at 1.2 µM): 13%
- growth inhibition ([10]; at 3.7 µM): 99% (active)
- growth inhibition ([10]; at 11.0 µM): 99% (active)
- growth inhibition ([10]; at 33.0 µM): 99% (active)
- growth inhibition ([10]; at 100.0 µM): 99% (active)
- growth inhibition ([11]; at 1.2 µM): -2%
- growth inhibition ([11]; at 3.7 µM): 77% (active)
- growth inhibition ([11]; at 11.0 µM): 98% (active)
- growth inhibition ([11]; at 33.0 µM): 98% (active)
- growth inhibition ([11]; at 100.0 µM): 99% (active)
- growth inhibition ([12]; at 1.2 µM): 4%
- growth inhibition ([12]; at 3.7 µM): 66%
- growth inhibition ([12]; at 11.0 µM): 99% (active)
- growth inhibition ([12]; at 33.0 µM): 99% (active)
- growth inhibition ([12]; at 100.0 µM): 99% (active)
- growth inhibition [13, 15]: 27%
- growth inhibition [13, 16]: 98% (active)
- growth inhibition ([13]; at 50.0 µM): 98.3% (active)
- growth inhibition ([14]; at 1.2 µM): -2%
- growth inhibition ([14]; at 3.7 µM): 95% (active)
- growth inhibition ([14]; at 11.0 µM): 98% (active)
- growth inhibition ([14]; at 33.0 µM): 98% (active)
- growth inhibition ([14]; at 100.0 µM): 98% (active)

Reference: PubChem BioAssay (NCI)
